Measurements from PubChem BioAssay AID651871 (Sanford-Burnham Center for Chemical Genomics, 2012).
“And” between values parts separate entries of the source, which are not always exact repeats. Identical values can stand only once.

System: H9c2
Assay: protection of cardiomyocytes from stress damage, SAR follow-up, cell-based, panel, H9c2 and HL-1, ATP luminescence, set 2 (AID 651871);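 note: cells exposed to stressor for 2 h before ATP readout; reference of the scale not given here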
Conditions: H9c2/HL-1 cardiomyocytes, 2-deoxyglucose stress, with 2-deoxyglucose; run 8, at 79 µM (top of the series)

| SMILES | activity (protection/inhibition) |
| --- | --- |
| COc1ccc2c(c1OC)C(=O)N1c3ccccc3C(=O)N(Cc3cccc(Cl)c3Cl)C21 (stereo not drawn) | 89.8% and 74.3% and -3.43% |
| COc1ccc2nc(-c3cc(OC)c(OC)c(OC)c3)cc(C(=O)NCC(=O)Nc3ccc(C(C)=O)cc3)c2c1 | 83.5% |
| CCOC(=O)c1cccc(NC(=O)CNC(=O)c2cc(-c3cc(OC)c(OC)c(OC)c3)nc3ccccc23)c1 | 92.9% |
